Assay outcomes as filed in PubChem BioAssay.
Compounds with a hit are over-represented: about 4.5% of the library has one in this group of screens.
BJeLR viability: MLPCN primary cell-based screen for lethality selective to Ras in HRASV12 cells; BJeLR (HRASV12) viability, CellTiter-Glo ATP luminescence, 48 h; inhibition, % (concentration not given with the values); 0.17% of 300,000 active; AID 1554, 2009; in the data active = inhibition above about 50%
PrPC TRFRET: inhibitors of human cell surface prion protein PrPC, primary screen, cell-based, TR-FRET; AID 720596, 2013; 0.43% of 370,000 active; inhibition, % at 13.8 µM; Major prion protein (Homo sapiens), P04156; TR-FRET read-out; in the data active = inhibition above about 24%; also: 0% = median of the test wells and 100% = reference compound wells
Mtb FBA inh: Mtb FBA enzyme inhibitors, primary screen, biochemical, fluorescence, strain H37Rv | Fructose-bisphosphate aldolase (Mycobacterium tuberculosis (strain ATCC 25618 / H37Rv)), … | purified M. tuberculosis FBA, fluorescence read-out | inhibition, % at 1 µM | 2.3% of 360,000 active | AID 588726, 2011;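 also: 0% = vehicle and 100% = reference inhibitor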
Target sequence (P9WQA3 whole entry, looked up): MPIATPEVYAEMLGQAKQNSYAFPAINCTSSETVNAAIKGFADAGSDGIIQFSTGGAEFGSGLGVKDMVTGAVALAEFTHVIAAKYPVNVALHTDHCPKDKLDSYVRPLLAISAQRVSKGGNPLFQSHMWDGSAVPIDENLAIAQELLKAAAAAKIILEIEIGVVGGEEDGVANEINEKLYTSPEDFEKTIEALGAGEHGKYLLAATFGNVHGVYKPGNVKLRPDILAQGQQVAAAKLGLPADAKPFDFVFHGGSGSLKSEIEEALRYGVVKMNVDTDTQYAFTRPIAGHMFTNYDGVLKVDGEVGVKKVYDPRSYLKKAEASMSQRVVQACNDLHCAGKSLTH
PfHsp40 yeast: rescue of yeast from PfHsp40 toxicity, primary screen, S. cerevisiae, ATP luminescence. S. cerevisiae expressing PfHsp40, growth rescue. growth rescue, % at 12.5 µM. 0.68% of 340,000 active. AID 504582, 2011; in the data active = growth rescue above about 28%, passing the limit was not always enough;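 also: yeast W303a lacking pdr1 and pdr3 grown in galactose medium; growth measured after three days at 30 °C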
GDH-TPI counter-1: GDH-TPI coupling enzyme inhibitors, primary screen, artefact control for M. tuberculosis FBA inhibitor project, biochemical, absorbance, full deck. GDH-TPI coupled enzyme counterscreen, NADH absorbance. inhibition, % at 4.8 µM. 1.2% of 360,000 active; in the data active = inhibition above about 30%;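 also: 0% = DMSO wells and 100% = wells lacking the enzyme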
PrP 5UTR inh: inhibition of PrP 5' UTR reporter expression; cell-based PrP 5' UTR mRNA reporter, plate reader; inhibition, % (no concentration beside the values); 0.35% of 340,000 active; AID 488862, 2010; in the data active = inhibition above about 52%; also: 0 = median of the neutral control wells
Mtb FBA inh conf: M. tuberculosis aldolase blockers, biochemical, fluorescence, strain H37Rv, confirmation; purified M. tuberculosis FBA, fluorescence read-out; shares compounds with Mtb FBA inh; 78% of 5,600 active; inhibition, % at 1 µM;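 also: 0% = vehicle wells and 100% = reference inhibitor wells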
GDH-TPI counter-2: GDH-TPI coupling enzyme inhibitors, artefact control for M. tuberculosis FBA inhibitor project, biochemical, fluorescence, high throughput; 81% of 5,600 active; inhibition, % at 1 µM; shares compounds with Mtb FBA inh; AID 652141, 2013; GDH-TPI coupled enzyme counterscreen; in the data active = inhibition above about 10%
* hit, by the source's call; ? = inconclusive; / = no result shown; + = active, no number. Rule as the data show it, unless noted: active = inhibition above about 27%; inactive = the rest.

SMILES	BJeLR viability	PrPC TRFRET	Mtb FBA inh	PfHsp40 yeast	GDH-TPI counter-1	PrP 5UTR inh	Mtb FBA inh conf	GDH-TPI counter-2
COCCCNC(=O)C1CCN(S(=O)(=O)c2ccc3[nH]c(=O)oc3c2)CC1	/	5	/	/	/	/	/	/
Cc1nc2sc(C(=O)NCc3ccc4c(c3)OCO4)c(N)c2c(C)c1Cl	/	-1	/	/	/	/	/	/
CC(C)(C)n1nnnc1CN(Cc1ccco1)Cc1cc2cc3c(cc2[nH]c1=O)OCO3	5	7	46*	1	21	8	11	-4
Cc1nc2c3cnn(-c4ccc(C)c(C)c4)c3ncn2n1	9	-8	38*	1	7	-113	119*	96*
COc1ccc(OCc2nnc(SCC(=O)Nc3ccccc3Cl)o2)cc1	-4	2	0	1	-10	-21	/	/
COc1ccc(/C=C/C(=O)Nc2ccccc2C(=O)O)cc1	-4	-7	-2	0	20	-28	/	/
Clc1ccccc1C1=CC(c2ccco2)n2ncnc2N1 (stereo not given)	-4	-10	35*	3	14	-6	156*	126*
CCOCCCNC(=S)N1CCCN(c2nc3c(C)c(C)ccc3cc2C#N)CC1	-3	2	13	1	-7	-5	/	/
NS(=O)(=O)c1ccc(NC(=O)COC(=O)c2cnc(Cl)c(Cl)c2)cc1	1	-1	-2	-1	6	-18	/	/
Cc1ccc(C2N(C)C(=O)c3ccccc3N2C)cc1 (stereo not given)	10	9	52*	-3	9	-12	+	+
Cc1c(OCC(=O)NCCCN2CCOCC2)ccc2c1oc(=O)c1ccccc12	-6	-1	47*	-1	7	-9	98*	68*
COc1ccc(-c2sc(C(=O)c3ccc(Cl)cc3Cl)cc2CC(=O)O)cc1	-11	-18	45*	-1	16	-36	73*	55*
CC(C)(C)c1csc(NC(=O)c2ccccc2O)n1	6	0	37*	?	23	-48	43*	36*
Nc1ccc2c(c1)[nH]c(=O)c1ccccc12	/	4	69*	1	5	-9	3	3
COc1cccc(CSc2nnc(C(F)(F)F)n2Cc2ccc(F)cc2)c1	-1	9	0	2	-6	3	/	/
CC(C)C(OC(=O)c1ccco1)C(=O)NCc1ccc2c(c1)OCO2 (stereo not given)	-6	-4	74*	0	2	-21	135*	84*
Clc1ccsc1-c1ccnc(-n2cccc2)n1	-13	5	7	0	3	-5	/	/
N#Cc1nc(-c2ccco2)oc1NCc1ccc(F)cc1	4	1	40*	1	3	-13	103*	84*
Cc1ccc(C2=CC(=O)CC(C)(C)C2)cc1	/	4	4	-2	16	-23	/	/
CCC(C)NC(=O)c1cc2c(=O)n3cccc(C)c3nc2s1 (stereo not given)	-8	-11	104*	0	8	/	171*	147*
CC(=O)Nc1ccc2c(c1)nc1n2CCN(C2CCCCC2)C1	/	-3	56*	0	8	-58	197*	135*
COC(=O)c1ccc2ccn(CC(=O)NC3CCCCC3)c2c1	-3	-7	71*	0	2	-4	-3	-1
COc1cc(/C=C/C(=O)Nc2ccc(C)cc2)cc(OC)c1OC	10	-4	4	0	27	-14	/	/
C/C(=N\Nc1ccccc1)c1cc2ccccc2oc1=O	0	-9	65*	-1	11	2	6	-8
OC(c1ccccc1)(c1ccccc1)C1CCN(CCCOc2ccc(Br)cc2)CC1	/	2	/	/	/	/	/	/
SMILES	BJeLR viability	PrPC TRFRET	Mtb FBA inh	PfHsp40 yeast	GDH-TPI counter-1	PrP 5UTR inh	Mtb FBA inh conf	GDH-TPI counter-2
CCCCN(C)C(=O)Cn1nc(-c2ccc(Cl)cc2)ccc1=O	0	-13	77*	1	3	-3	46*	41*
Cc1ccc2oc(-c3ccc(NC(=O)CC(C)C)cc3)nc2c1	8	11	30*	0	16	-135	39*	36*
Nc1c(S(=O)(=O)c2ccccc2)c2nc3ccccc3nc2n1/N=C/c1ccco1	-10	7	17	0	21	-43	/	/
C=CCNC(=O)N1CCN(Cc2nc3ccccc3c(=O)[nH]2)CC1	/	0	/	/	/	/	/	/
CN(C)c1nc(C=C(C#N)C#N)c(Cl)n1-c1ccc(F)cc1	34	5	-3	0	1	-34	/	/
Cc1cccc(C(C(N)=O)c2ncc(C(F)(F)F)cc2Cl)c1 (stereo not given)	6	-3	2	-2	-2	-11	/	/
Cc1ccc(-c2cc3nc(C)cc(C)n3n2)cc1	4	0	9	0	-5	-75	/	/
CCCNC(=O)COC(=O)c1cc2c(=O)n3ccccc3nc2s1	0	-4	76*	1	5	-36	10	3
Cc1c(Cl)cccc1NC(=O)COC(=O)C12CC3CC(CC(O)(C3)C1)C2	/	-4	1	-1	8	-12	/	/
c1ccc(-n2c(-c3cccs3)nc3nc4ccccc4nc32)cc1	2	-5	96*	-1	1	-64	+	+
CCCCn1nc2cc(C(=O)NC3CCc4ccccc43)ccc2c1OCC (stereo not given)	-2	11	53*	25	-3	-15	+	+
